From ChEMBL document CHEMBL1157539, “Thousands of chemical starting points for antimalarial lead identification” (Nature, 2010) come the findings set out here.

Usually Inhibition stands for the drop in the measured response relative to a control, in per cent. High values mean a strong effect, low ones a weak effect.

The test relates to Plasmodium falciparum. Briefly: GSK_TCMDC: Inhibition of Plasmodium falciparum 3D7 in whole red blood cells, using parasite LDH activity as an index of growth. Test compounds present at 2uM. It counts as functional.
Take `CN1CCC(N(Cc2ccc(-c3ccc(C(F)(F)F)cc3)cc2)C(=O)Cn2cc(Cc3cnn(C)c3)c(=O)nc2SCc2cccc(F)c2F)CC1.O=C(O)C(O)C(O)C(=O)O`: the Inhibition is given as 88%. With `Cc1noc(C)c1-c1cccc(CNCc2cccc(-c3ccc(-c4nc5cccc(C)c5[nH]4)s3)c2)c1.O=C(O)C(F)(F)F`, the Inhibition is listed as 100%.

On to `c1ccc2cc3c(NCCN4CCOCC4)ccnc3cc2c1`, for which the Inhibition is 99%. Under `O=C(NC1CCCCC1)c1csc(C2CCCN(C(=O)c3ccc(O)c(-c4cccc(C(F)(F)F)c4)c3)C2)n1` (stereo unspecified) stands 96%; under `COc1cc(N(Cc2ccccc2C)S(=O)(=O)Cc2ccccc2[N+](=O)[O-])c(OC)cc1Cl`, 94%. In the case of `Cl.Nc1ccnc2ccc(NC(=O)CCCCCc3ccccc3)cc12`, the Inhibition amounted to 96%.

Turning to `Cc1ccc(CNC(=O)[C@H](CC(C)C)Nc2cc(C)nc(Nc3ccccc3)n2)cc1.O=C(O)C(F)(F)F`, the Inhibition worked out at 97%. Under `N#Cc1ccc(CN2CCCN(Cc3cccc(NC(=O)c4ccc(Cl)c(Cl)c4)c3)CC2)cc1.O=C(O)C(F)(F)F` stands 95%; under `CC(C)NCc1ccc(-c2cccc(-c3nc4cc(C(F)(F)F)ccc4[nH]3)c2)cc1.O=C(O)C(F)(F)F`, 100%. With `Cc1cccc(NC(=O)N(Cc2cc3cc(C)cc(C)c3[nH]c2=O)C2CC2)c1`, the Inhibition came out at 97%. Under `O=C1NC(=S)N/C1=C/C=C/c1ccc([N+](=O)[O-])o1` stands 82%. In the case of `Br.CCCOC(=O)c1ccc(OCCCON2C(=N)N=C(N)NC2(C)C)cc1` it was 95%; in that of `Cc1[nH]c(C)c(-c2ccc(OCc3cc(F)cc(F)c3)nc2)c(=O)c1Br`, 98%; in that of `CN1CCCC(CN2CCN(Cc3cccc(-c4ccc(-c5nc6cc(C(F)(F)F)ccc6[nH]5)cc4)c3)CC2)C1.O=C(O)C(F)(F)F` (stereo unspecified), 99%.

`COc1cc2nc(NCCCO)nc(Nc3ccc(Oc4ccccc4)cc3)c2cc1OC` returned an Inhibition of 100%. `CN1CCN(CCCN(Cc2csc(-c3ccc(CNCc4ccccc4)cc3)n2)S(=O)(=O)c2ccccc2)CC1.O=C(O)C(F)(F)F` displayed an Inhibition of 99%. Under `CCNc1cc(CCCC(=O)OCC)nc(Nc2ccc(C)cc2)n1.O=C(O)C(F)(F)F` stands 100%; under `CO/C(=C\C=C\c1cc2cc(Cl)c(Cl)cc2[nH]1)C(=O)NCCCN1CCN(Cc2ccccc2)CC1`, 94%; under `Cn1cncc1CNCc1ccc(-c2cccc(-c3nc4ccccc4[nH]3)c2)cc1.O=C(O)C(F)(F)F`, 100%. In the case of `CN(C)c1ccc(C=CC(=O)NC(=O)c2ccccc2O)cc1` it was 92%; in that of `CCOC(=O)c1c(CN2CCCC2)n(-c2ccccc2)c2cc(Br)c(O)cc12`, 83%. Consider `Fc1cccc(C=NN=c2cc[nH]c3ccc(C(F)(F)F)cc23)c1`, for which the Inhibition is 100%. In the case of `Cl.Oc1ccc(-c2cc(COc3ccccc3C(F)(F)F)c(C3=CCNCC3)cc2COc2ccccc2C(F)(F)F)cc1` it was 100%; in that of `Cc1cccc2c(C(=O)NC3CCN(Cc4ccccc4)CC3)cc(-c3cccnc3)nc12`, 81%. Take `O=C(NCCCCCN1CCC(c2c[nH]c3ccccc23)CC1)Nc1ccc(I)cc1`: the Inhibition is 100%. In the case of `NC(CC1CC(=O)N1CC(=O)O)C(=O)O` (stereo unspecified) it was 95%.
